# Inconclusive results are not listed. Active and inactive are the calls of the source.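 How the source made its calls, unless noted: active means normalized viability below 100% at a tested concentration; inactive means the rest.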
# How the values were obtained:
# [1] = growth inhibition of DIPG glioma cells, dose response, cell-based, SU-DIPG-XVII, MIPE5.0, CellTiter-Glo, qHTS (AID 1347060; cut-off not given, nearly all actives have AC50 up to about 26 µM;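 further: cells exposed to compound for 48 hours before viability readout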); details: SU-DIPG-XVII viability, CellTiter-Glo ATP luminescence
# [2] = growth inhibition of DIPG glioma cells, dose response, cell-based, SU-DIPG-XIII, MIPE4.0, CellTiter-Glo, qHTS (AID 1347061; cut-off not given, nearly all actives have AC50 up to about 37 µM;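 further: cells exposed to compound for 48 hours before readout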); details: SU-DIPG-XIII viability, CellTiter-Glo ATP luminescence
# [3] = growth inhibition of DIPG glioma cells, dose response, cell-based, JHH-DIPG-1, MIPE4.0, CellTiter-Glo, qHTS (AID 1347062; cut-off not given, nearly all actives have AC50 up to about 27 µM;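 further: cells exposed to compound for two days before readout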); details: JHH-DIPG-1 viability, CellTiter-Glo ATP luminescence
# [4] = growth inhibition of DIPG glioma cells, dose response, cell-based, SU-DIPG-IV, MIPE4.0, CellTiter-Glo, qHTS (AID 1347063; cut-off not given, nearly all actives have AC50 up to about 30 µM;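 further: compound exposure lasted 48 hours before the viability readout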); details: SU-DIPG-IV viability, CellTiter-Glo ATP luminescence
# [5] = growth inhibition of DIPG glioma cells, dose response, cell-based, SU-DIPG-XIII, MIPE5.0, CellTiter-Glo, qHTS (AID 1347064; cut-off not given, nearly all actives have AC50 up to about 23 µM;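 further: cells exposed to compound for 48 hours before the viability read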); details: SU-DIPG-XIII viability, CellTiter-Glo ATP luminescence
# [6] = viability loss in pontine glioma line – cell-based, SU-DIPG-XXV, MIPE5.0, CellTiter-Glo, qHTS, dose response (AID 1347065; cut-off not given, nearly all actives have AC50 up to about 26 µM;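 further: cells exposed to compound for 48 hours before ATP readout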); details: CellTiter-Glo ATP luminescence
# [7] = SU-DIPG-VI glioma cell viability, MIPE4.0 library, CellTiter-Glo luminescence, qHTS (AID 1347066; cut-off not given, nearly all actives have AC50 up to about 30 µM;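 further: cells exposed to compound for 48 hours before readout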); details: CellTiter-Glo ATP luminescence
# [8] = JHH-DIPG-1 glioma cell viability, MIPE5.0 library, CellTiter-Glo luminescence, qHTS (AID 1347067; cut-off not given, nearly all actives have AC50 up to about 26 µM;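 further: cells exposed to compound for 48 hours before readout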); details: JHH-DIPG-1 glioma viability, CellTiter-Glo ATP luminescence
# [9] = SU-DIPG-XXV glioma cell viability, MIPE5.0 library, qHTS (AID 1347068; cut-off not given, nearly all actives have IC50 up to about 30 µM;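 further: cells exposed to compound for 48 hours before viability readout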)
# [10] = sensitizers of A549 cells to miR-34 induction, primary screen, imaging, A549 dox-inducible miR-34, nuclei and caspase counts (AID 1347080;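 active means compounds whose cell count with miR-34 switched on is under 0.7 times the count with it off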); details: A549 miR-34 inducible, Hoechst nuclei count, 48 h
# [11] = modifiers of HSF1 nuclear foci, imaging, Selleck Cancer Library (AID 1347162; in the data active means plate-normalised HSF1 focus index below about 0.46); details: human cells, at 10 µM; SSMD: measured here: HSF1 foci SSMD mean; cell count: measured here: cell number; plate-normalised HSF1 focus index: stronger effect = lower value
# [12] = survival rescue of mitochondrial mutant cells in low glucose, primary screen, MELAS cybrids, Rieske KO mouse fibroblasts, CellTiter-Glo (AID 1508586;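 active means mean z-score across replicates of 1.96 or higher in either the MELAS or the Rieske mutant cell line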;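 further: z relative to plate mean and SD of compound and empty wells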)
# [13] = ovarian cancer cell viability with rucaparib, profiling panel, oncology-focused library, rucaparib conditional (AID 1508598); details: patient-derived ovarian cancer cells, CellTiter-Glo viability, 144 h, stronger effect = lower value
# [14] = LFS_MB_P medulloblastoma growth inhibition, cell-based, chromothripsis tumors, cisplatin or BGB combos (AID 1671449; in the data active means inhibition above about 80%;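 further: cells exposed for 96 hours; 0% = vehicle DMSO and 100% = killing by high DMSO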); details: LFS_MB_P medulloblastoma cells
# [15] = HDN33 neuroblastoma growth inhibition, cell-based, chromothripsis tumors, cisplatin or BGB combos (AID 1671450; in the data active means inhibition above about 80%;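 further: cells exposed to compound for four days; 0% = vehicle DMSO and 100% = cell killing by high DMSO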); details: HDN33 neuroblastoma cells, stronger effect = higher value
# [16] = ICB984 medulloblastoma cell growth inhibition, synergistic combos for chromothripsis tumors, cisplatin or BGB combos (AID 1671451; call rule not given here;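 further: cells exposed for 96 hours before readout; 0% = vehicle DMSO and 100% = killing by high DMSO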); details: ICB984 medulloblastoma cells, drug combinations, stronger effect = higher value
# [17] = HTB85 osteosarcoma cell growth inhibition, synergistic combos for chromothripsis tumors, BGB or cisplatin IC20 combos (AID 1671453; in the data active means inhibition above about 80%;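 further: cells exposed for 96 hours before readout; 0% = vehicle DMSO and 100% = high DMSO killing control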); details: HTB85 osteosarcoma cells, drug combinations, stronger effect = higher value
# [18] = MDA-MB-436 breast carcinoma cell growth inhibition, synergistic combos for chromothripsis tumors, BGB or cisplatin combos (AID 1671458; call rule not given here;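 further: cells exposed for 96 hours; 0% = vehicle DMSO and 100% = killing by high DMSO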); details: MDA-MB-436 breast carcinoma growth inhibition, drug combinations, stronger effect = higher value
# [19] = growth inhibition of BT084 medulloblastoma cells, cell-based, ICGC_MB145, cisplatin and BGB IC40 combos (AID 1671461; in the data active means inhibition above about 80%;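 further: cells exposed to drugs for 96 hours; 0% = vehicle DMSO and 100% = high DMSO full killing control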); details: drug combinations, stronger effect = higher value
# [20] = growth inhibition of RCMB18 medulloblastoma cells, cell-based, cisplatin and BGB IC40 combos (AID 1671462; in the data active means inhibition above about 80%;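 further: cells exposed to compound for four days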); details: stronger effect = higher value
smiles,measurement,setting,value
O=c1cc(N2CCOCC2)oc2c(-c3cccc4c3sc3ccccc34)cccc12,AC50,[1],13.2 µM (active)
same,outcome,[2],inactive
same,AC50,[3],23.5 µM (active)
same,AC50,[4],14.8 µM (active)
same,AC50,[5],16.6 µM (active)
same,AC50,[6],14.8 µM (active)
same,AC50,[7],18.7 µM (active)
same,AC50,[8],16.6 µM (active)
same,IC50,[9],29.5 µM (active)
same,fold change,"[10]; stronger effect = lower value, cell number ratio, induced over uninduced",0.901 (inactive)
same,fold change,[10]; measured here: relative caspase fold change +Dox/-Dox,0.761
same,cell count,"[10]; measured here: total cells with miR-34 induction, stronger effect = lower value",6010
same,cell count,[10]; measured here: total cells without miR-34 induction,6670
same,SSMD,[11],-0.228
same,cell count,[11],7060
same,plate-normalised HSF1 focus index,[11],0.984 (inactive)
same,z-score,"[12]; MELAS cybrid survival, CellTiter-Glo 48 h, stronger effect = higher value",-0.264 (inactive)
same,z-score,"[12]; Rieske KO mouse fibroblast survival, CellTiter-Glo 72 h",1.08
same,viability,"[13]; at 0.000305 µM, OCI-C5x cells, with rucaparib 10 µM, 100% = cells with rucaparib alone",98.4% (active)
same,viability,"[13]; at 0.000305 µM, OCI-C5x cells, without rucaparib",106% (inactive)
same,viability,"[13]; at 0.000305 µM, OCI-P5x cells, with rucaparib 20 µM, 100% = cells with rucaparib alone",104% (inactive)
same,viability,"[13]; at 0.000305 µM, OCI-P5x cells, without rucaparib",99.9% (active)
same,viability,"[13]; at 0.00122 µM, OCI-C5x cells, with rucaparib 10 µM, 100% = cells with rucaparib alone",100% (inactive)
same,viability,"[13]; at 0.00122 µM, OCI-C5x cells, without rucaparib",104% (inactive)
same,viability,"[13]; at 0.00122 µM, OCI-P5x cells, with rucaparib 20 µM, 100% = cells with rucaparib alone",103% (inactive)
same,viability,"[13]; at 0.00122 µM, OCI-P5x cells, without rucaparib",102% (inactive)
same,viability,"[13]; at 0.00488 µM, OCI-C5x cells, with rucaparib 10 µM, 100% = cells with rucaparib alone",101% (inactive)
same,viability,"[13]; at 0.00488 µM, OCI-C5x cells, without rucaparib",103% (inactive)
same,viability,"[13]; at 0.00488 µM, OCI-P5x cells, with rucaparib 20 µM, 100% = cells with rucaparib alone",107% (inactive)
same,viability,"[13]; at 0.00488 µM, OCI-P5x cells, without rucaparib",99% (active)
same,viability,"[13]; at 0.0195 µM, OCI-C5x cells, with rucaparib 10 µM, 100% = cells with rucaparib alone",98.9% (active)
same,viability,"[13]; at 0.0195 µM, OCI-C5x cells, without rucaparib",103% (inactive)
same,viability,"[13]; at 0.0195 µM, OCI-P5x cells, with rucaparib 20 µM, 100% = cells with rucaparib alone",107% (inactive)
same,viability,"[13]; at 0.0195 µM, OCI-P5x cells, without rucaparib",92.1% (active)
same,viability,"[13]; at 0.0781 µM, OCI-C5x cells, with rucaparib 10 µM, 100% = cells with rucaparib alone",108% (inactive)
same,viability,"[13]; at 0.0781 µM, OCI-C5x cells, without rucaparib",98% (active)
same,viability,"[13]; at 0.0781 µM, OCI-P5x cells, with rucaparib 20 µM, 100% = cells with rucaparib alone",98.6% (active)
same,viability,"[13]; at 0.0781 µM, OCI-P5x cells, without rucaparib",90.1% (active)
same,viability,"[13]; at 0.313 µM, OCI-C5x cells, with rucaparib 10 µM, 100% = cells with rucaparib alone",97% (active)
same,viability,"[13]; at 0.313 µM, OCI-C5x cells, without rucaparib",99% (active)
same,viability,"[13]; at 0.313 µM, OCI-P5x cells, with rucaparib 20 µM, 100% = cells with rucaparib alone",99.1% (active)
same,viability,"[13]; at 0.313 µM, OCI-P5x cells, without rucaparib",91.6% (active)
same,viability,"[13]; at 1.25 µM, OCI-C5x cells, with rucaparib 10 µM, 100% = cells with rucaparib alone",101% (inactive)
same,viability,"[13]; at 1.25 µM, OCI-C5x cells, without rucaparib",108% (inactive)
same,viability,"[13]; at 1.25 µM, OCI-P5x cells, with rucaparib 20 µM, 100% = cells with rucaparib alone",95.4% (active)
same,viability,"[13]; at 1.25 µM, OCI-P5x cells, without rucaparib",85.4% (active)
same,viability,"[13]; at 5 µM, OCI-C5x cells, with rucaparib 10 µM, 100% = cells with rucaparib alone",66.1% (active)
same,viability,"[13]; at 5 µM, OCI-C5x cells, without rucaparib",89.5% (active)
same,viability,"[13]; at 5 µM, OCI-P5x cells, with rucaparib 20 µM, 100% = cells with rucaparib alone",49.8% (active)
same,viability,"[13]; at 5 µM, OCI-P5x cells, without rucaparib",78.7% (active)
same,inhibition,"[14]; at 0.5 µM, stronger effect = higher value",-9.52% (inactive)
same,inhibition,"[14]; measured here: combination with BGB IC20, at 0.005 µM",-35.2%
same,inhibition,"[14]; measured here: combination with BGB IC40, at 0.005 µM",-73.8%
same,inhibition,"[14]; measured here: combination with BGB IC40, at 0.05 µM",-46%
same,inhibition,"[14]; measured here: combination with cisplatin, at 0.5 µM, stronger effect = higher value",-30%
same,inhibition,"[14]; measured here: combination with cisplatin, at 5 µM, stronger effect = higher value",-29.6%
same,inhibition,"[15]; BGB combo, at 5 µM",-83.5%
same,inhibition,[15]; at 0.5 µM,-25.6% (inactive)
same,inhibition,"[15]; cisplatin combo, at 5 µM",-52%
same,inhibition,"[15]; measured here: with BGB IC20 combination, at 0.5 µM",-33.3%
same,inhibition,"[15]; measured here: with cisplatin IC20 combination, at 0.5 µM",-8.96%
same,inhibition,"[15]; single agent, at 5 µM",-28.3%
same,inhibition,"[16]; BGB IC20 combo, at 0.005 µM",-21.3%
same,inhibition,"[16]; BGB IC40 combo, at 0.005 µM",-19.1%
same,inhibition,"[16]; BGB IC40 combo, at 0.05 µM",-12.3%
same,inhibition,[16]; at 0.5 µM,-40.4% (inactive)
same,inhibition,"[16]; cisplatin combo, at 0.05 µM",-18%
same,inhibition,"[16]; cisplatin combo, at 0.5 µM",-48.2%
same,inhibition,"[16]; cisplatin combo, at 5 µM",-17.2%
same,inhibition,"[16]; measured here: 5 uM single agent, at 5 µM",-2.07%
same,inhibition,[17]; at 0.5 µM,-12.3% (inactive)
same,inhibition,"[17]; measured here: with BGB IC20, at 0.5 µM",1.92%
same,inhibition,"[17]; measured here: with BGB IC20, at 5 µM",-7.86%
same,inhibition,"[17]; measured here: with cisplatin IC20, at 0.5 µM",-21.1%
same,inhibition,"[17]; measured here: with cisplatin IC20, at 5 µM",-6.63%
same,inhibition,"[17]; single agent, at 5 µM",12.4%
same,inhibition,[18]; at 0.5 µM,-3.85% (inactive)
same,inhibition,"[18]; measured here: BGB combination, at 0.5 µM",6.02%
same,inhibition,"[18]; measured here: BGB combination, at 5 µM",9.28%
same,inhibition,"[18]; measured here: cisplatin combination, at 0.5 µM",-13%
same,inhibition,"[18]; measured here: cisplatin combination, at 5 µM",5.38%
same,inhibition,[19]; at 0.5 µM,-28.7% (inactive)
same,inhibition,"[19]; cisplatin combination, at 0.5 µM",-22.9%
same,inhibition,"[19]; cisplatin combination, at 5 µM",-216%
same,inhibition,"[19]; measured here: BGB IC40 combination 0.05 uM, at 0.05 µM",-22.7%
same,inhibition,"[19]; single agent, at 5 µM",-20.5%
same,inhibition,[20]; at 0.5 µM,-29.6% (inactive)
same,inhibition,"[20]; cisplatin combo, at 5 µM",-34.8%
same,inhibition,"[20]; measured here: BGB IC40 combination, at 0.05 µM",-8.83%
same,inhibition,"[20]; measured here: combination with cisplatin, at 0.5 µM",-51.5%
same,inhibition,"[20]; single agent, at 5 µM",0.048%
